Measured values: ChEMBL document CHEMBL1961873, “Compounds: GSK PKIS; Assays: Nanosyn kinase panel” (2012)

Tests used:
[1] = target: Ribosomal protein S6 kinase alpha-6 (Homo sapiens) (UniProt Q9UK32); conditions: at 1 µM;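 further: each value is a mean inhibition of RSK4 from a GSK PKIS panel screen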
[2] = target: T1, Serine/threonine-protein kinase Sgk1 (Homo sapiens) (UniProt O00141); conditions: at 0.1 µM
T1 sequence (whole entry): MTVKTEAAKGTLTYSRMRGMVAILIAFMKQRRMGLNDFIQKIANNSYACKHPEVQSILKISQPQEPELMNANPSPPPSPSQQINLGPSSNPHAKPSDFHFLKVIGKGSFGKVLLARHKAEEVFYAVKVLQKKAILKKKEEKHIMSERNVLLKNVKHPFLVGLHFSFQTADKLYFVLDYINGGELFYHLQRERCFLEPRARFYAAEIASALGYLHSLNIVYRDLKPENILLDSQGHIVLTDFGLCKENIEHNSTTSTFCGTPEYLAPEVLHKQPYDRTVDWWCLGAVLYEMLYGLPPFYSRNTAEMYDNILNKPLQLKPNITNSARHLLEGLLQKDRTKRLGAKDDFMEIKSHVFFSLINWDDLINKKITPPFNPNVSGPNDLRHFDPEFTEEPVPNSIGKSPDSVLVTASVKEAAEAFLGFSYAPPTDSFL

[3] = target: T1, Serine/threonine-protein kinase Sgk1 (Homo sapiens); conditions: at 1 µM
[4] = target: T2, Serine/threonine-protein kinase Sgk2 (Homo sapiens) (UniProt Q9HBY8); conditions: at 0.1 µM
T2 sequence (whole entry): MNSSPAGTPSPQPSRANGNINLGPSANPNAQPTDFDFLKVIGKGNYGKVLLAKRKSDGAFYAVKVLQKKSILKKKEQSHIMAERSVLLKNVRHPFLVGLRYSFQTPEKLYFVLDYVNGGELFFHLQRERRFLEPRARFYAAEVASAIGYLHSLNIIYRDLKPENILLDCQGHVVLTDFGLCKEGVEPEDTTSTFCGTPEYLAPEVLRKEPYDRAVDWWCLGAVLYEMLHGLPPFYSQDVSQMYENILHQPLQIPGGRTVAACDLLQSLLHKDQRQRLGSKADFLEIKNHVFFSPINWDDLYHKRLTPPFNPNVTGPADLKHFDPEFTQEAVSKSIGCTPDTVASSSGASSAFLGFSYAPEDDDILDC

[5] = target: T2, Serine/threonine-protein kinase Sgk2 (Homo sapiens); conditions: at 1 µM
[6] = target: T3, Serine/threonine-protein kinase Sgk3 (Homo sapiens) (UniProt Q96BR1); conditions: at 0.1 µM
T3 sequence (whole entry): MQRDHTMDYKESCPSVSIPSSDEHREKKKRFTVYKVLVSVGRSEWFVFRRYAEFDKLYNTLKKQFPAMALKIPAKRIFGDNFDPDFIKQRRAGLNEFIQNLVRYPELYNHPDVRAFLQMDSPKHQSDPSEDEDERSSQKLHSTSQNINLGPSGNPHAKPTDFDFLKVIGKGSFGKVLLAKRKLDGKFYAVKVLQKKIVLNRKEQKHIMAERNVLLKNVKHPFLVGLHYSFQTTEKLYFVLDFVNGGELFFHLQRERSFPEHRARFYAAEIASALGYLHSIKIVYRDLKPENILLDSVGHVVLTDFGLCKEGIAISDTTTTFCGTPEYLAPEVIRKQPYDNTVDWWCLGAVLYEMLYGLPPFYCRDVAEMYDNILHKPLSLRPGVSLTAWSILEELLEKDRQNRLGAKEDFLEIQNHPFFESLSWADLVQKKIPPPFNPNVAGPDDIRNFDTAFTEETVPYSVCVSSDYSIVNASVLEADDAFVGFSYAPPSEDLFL

[7] = target: T3, Serine/threonine-protein kinase Sgk3 (Homo sapiens); conditions: at 1 µM
[8] = target: 5'-AMP-activated protein kinase catalytic subunit alpha-1 (Homo sapiens) (UniProt Q13131); conditions: at 0.1 µM
Sequence of 5'-AMP-activated protein kinase catalytic subunit alpha-1 (Homo sapiens) (Q13131 whole entry, looked up): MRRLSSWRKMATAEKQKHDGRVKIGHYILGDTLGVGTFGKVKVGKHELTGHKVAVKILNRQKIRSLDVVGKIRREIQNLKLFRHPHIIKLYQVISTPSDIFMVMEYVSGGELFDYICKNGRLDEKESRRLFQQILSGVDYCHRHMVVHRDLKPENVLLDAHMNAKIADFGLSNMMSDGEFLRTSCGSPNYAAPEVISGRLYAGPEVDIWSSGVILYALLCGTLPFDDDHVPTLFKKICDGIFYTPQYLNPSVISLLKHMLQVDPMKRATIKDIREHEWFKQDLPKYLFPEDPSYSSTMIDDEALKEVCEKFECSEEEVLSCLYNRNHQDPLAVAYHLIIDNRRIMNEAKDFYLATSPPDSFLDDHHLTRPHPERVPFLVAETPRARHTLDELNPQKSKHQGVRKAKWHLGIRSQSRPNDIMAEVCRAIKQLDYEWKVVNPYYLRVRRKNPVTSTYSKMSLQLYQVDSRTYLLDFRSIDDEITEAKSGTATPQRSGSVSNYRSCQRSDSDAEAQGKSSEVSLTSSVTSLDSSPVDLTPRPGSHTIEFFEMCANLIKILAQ

[9] = target: 5'-AMP-activated protein kinase catalytic subunit alpha-1 (Homo sapiens) (UniProt Q13131); conditions: at 1 µM
[10] = target: 5'-AMP-activated protein kinase catalytic subunit alpha-2 (Homo sapiens) (UniProt P54646); conditions: at 0.1 µM
Sequence of 5'-AMP-activated protein kinase catalytic subunit alpha-2 (Homo sapiens) (P54646 whole entry, looked up): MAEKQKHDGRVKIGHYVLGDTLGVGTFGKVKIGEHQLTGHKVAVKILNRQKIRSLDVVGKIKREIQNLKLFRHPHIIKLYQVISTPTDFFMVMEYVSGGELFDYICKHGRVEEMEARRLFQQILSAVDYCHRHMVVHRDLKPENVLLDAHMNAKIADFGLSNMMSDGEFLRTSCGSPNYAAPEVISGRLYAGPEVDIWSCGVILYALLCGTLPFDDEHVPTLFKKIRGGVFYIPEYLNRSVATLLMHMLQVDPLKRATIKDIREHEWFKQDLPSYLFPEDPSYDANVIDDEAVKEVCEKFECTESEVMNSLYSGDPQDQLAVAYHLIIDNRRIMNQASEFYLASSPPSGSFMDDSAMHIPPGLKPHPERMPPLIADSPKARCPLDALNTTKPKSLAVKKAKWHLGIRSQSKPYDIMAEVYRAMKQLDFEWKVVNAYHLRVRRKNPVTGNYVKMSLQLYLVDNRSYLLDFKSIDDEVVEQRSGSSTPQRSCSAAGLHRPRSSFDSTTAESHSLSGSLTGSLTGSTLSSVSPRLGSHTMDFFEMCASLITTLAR

[11] = target: 5'-AMP-activated protein kinase catalytic subunit alpha-2 (Homo sapiens) (UniProt P54646); conditions: at 1 µM
[12] = target: T4, NUAK family SNF1-like kinase 1 (Homo sapiens) (UniProt O60285); conditions: at 0.1 µM
T4 sequence (whole entry): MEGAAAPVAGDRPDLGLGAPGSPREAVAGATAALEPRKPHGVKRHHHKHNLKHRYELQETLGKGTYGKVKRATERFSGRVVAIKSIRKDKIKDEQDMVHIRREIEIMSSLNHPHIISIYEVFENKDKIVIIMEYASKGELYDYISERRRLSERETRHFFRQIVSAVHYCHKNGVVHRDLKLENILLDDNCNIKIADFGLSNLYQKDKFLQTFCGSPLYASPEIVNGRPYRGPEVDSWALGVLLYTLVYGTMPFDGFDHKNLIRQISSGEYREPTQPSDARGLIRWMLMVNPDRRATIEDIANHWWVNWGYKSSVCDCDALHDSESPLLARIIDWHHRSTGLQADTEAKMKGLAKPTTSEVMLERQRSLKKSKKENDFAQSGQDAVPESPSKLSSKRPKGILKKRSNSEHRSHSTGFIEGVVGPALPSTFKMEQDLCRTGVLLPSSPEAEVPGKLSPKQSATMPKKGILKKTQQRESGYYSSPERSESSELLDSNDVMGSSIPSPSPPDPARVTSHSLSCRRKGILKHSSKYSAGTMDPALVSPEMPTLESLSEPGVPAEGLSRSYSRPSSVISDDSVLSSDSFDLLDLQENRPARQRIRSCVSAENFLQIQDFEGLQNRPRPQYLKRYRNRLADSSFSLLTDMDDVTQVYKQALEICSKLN

[13] = target: T4, NUAK family SNF1-like kinase 1 (Homo sapiens); conditions: at 1 µM
[14] = target: T5, Serine/threonine-protein kinase BRSK1 (Homo sapiens) (UniProt Q8TDC3); conditions: at 0.1 µM
T5 sequence (whole entry): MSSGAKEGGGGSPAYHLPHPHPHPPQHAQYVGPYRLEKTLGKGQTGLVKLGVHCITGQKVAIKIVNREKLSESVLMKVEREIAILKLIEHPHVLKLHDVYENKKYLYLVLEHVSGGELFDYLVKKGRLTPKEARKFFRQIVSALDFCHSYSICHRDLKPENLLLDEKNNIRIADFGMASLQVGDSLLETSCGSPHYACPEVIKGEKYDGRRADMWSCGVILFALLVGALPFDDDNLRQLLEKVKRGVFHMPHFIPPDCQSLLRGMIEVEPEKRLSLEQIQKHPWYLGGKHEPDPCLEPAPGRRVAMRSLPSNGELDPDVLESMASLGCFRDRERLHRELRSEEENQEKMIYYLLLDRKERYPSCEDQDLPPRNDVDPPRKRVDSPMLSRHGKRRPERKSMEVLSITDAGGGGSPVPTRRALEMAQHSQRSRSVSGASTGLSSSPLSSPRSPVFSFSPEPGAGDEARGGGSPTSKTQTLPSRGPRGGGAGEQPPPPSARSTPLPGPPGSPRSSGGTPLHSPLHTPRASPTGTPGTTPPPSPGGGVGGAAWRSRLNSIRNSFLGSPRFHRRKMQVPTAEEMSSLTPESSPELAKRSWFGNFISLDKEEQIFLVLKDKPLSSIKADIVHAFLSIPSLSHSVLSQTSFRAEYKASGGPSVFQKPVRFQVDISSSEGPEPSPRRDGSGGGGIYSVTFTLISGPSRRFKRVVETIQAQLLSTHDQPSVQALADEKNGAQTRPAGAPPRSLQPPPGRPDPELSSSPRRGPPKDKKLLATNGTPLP

[15] = target: T5, Serine/threonine-protein kinase BRSK1 (Homo sapiens); conditions: at 1 µM
[16] = target: T6, Serine/threonine-protein kinase BRSK2 (Homo sapiens) (UniProt Q8IWQ3); conditions: at 0.1 µM
T6 sequence (whole entry): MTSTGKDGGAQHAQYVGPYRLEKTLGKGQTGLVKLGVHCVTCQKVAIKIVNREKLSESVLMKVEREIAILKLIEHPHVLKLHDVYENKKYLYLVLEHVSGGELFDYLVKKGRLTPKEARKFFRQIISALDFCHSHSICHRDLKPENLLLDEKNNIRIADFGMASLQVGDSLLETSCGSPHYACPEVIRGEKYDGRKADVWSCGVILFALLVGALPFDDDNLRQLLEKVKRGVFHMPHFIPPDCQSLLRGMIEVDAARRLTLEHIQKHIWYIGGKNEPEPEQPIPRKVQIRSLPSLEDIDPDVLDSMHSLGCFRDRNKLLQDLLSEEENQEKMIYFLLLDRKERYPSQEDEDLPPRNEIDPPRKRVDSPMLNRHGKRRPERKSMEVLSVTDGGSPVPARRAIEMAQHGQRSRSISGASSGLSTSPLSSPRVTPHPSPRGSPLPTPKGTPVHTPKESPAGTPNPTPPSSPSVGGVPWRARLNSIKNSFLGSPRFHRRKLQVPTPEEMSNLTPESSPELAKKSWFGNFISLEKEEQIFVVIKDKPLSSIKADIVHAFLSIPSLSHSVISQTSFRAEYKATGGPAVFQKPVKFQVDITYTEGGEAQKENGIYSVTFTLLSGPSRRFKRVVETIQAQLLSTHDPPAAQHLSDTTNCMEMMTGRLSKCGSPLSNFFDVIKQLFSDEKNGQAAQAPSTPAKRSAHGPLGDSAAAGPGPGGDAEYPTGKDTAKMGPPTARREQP

[17] = target: T6, Serine/threonine-protein kinase BRSK2 (Homo sapiens); conditions: at 1 µM
[18] = target: Calcium/calmodulin-dependent protein kinase type 1D (Homo sapiens) (UniProt Q8IU85); conditions: at 0.1 µM
Sequence of Calcium/calmodulin-dependent protein kinase type 1D (Homo sapiens) (Q8IU85 whole entry, looked up): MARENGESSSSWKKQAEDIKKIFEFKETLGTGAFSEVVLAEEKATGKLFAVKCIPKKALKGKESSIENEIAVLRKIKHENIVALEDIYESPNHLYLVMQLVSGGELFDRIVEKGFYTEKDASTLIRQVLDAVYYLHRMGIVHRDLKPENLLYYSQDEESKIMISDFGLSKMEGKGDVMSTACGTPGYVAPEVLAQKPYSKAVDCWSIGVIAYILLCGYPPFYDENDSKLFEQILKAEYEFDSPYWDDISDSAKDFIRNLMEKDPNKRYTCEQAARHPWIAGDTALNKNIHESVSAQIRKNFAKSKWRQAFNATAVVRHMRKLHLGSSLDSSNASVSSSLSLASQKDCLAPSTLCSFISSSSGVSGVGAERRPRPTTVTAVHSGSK

[19] = target: Calcium/calmodulin-dependent protein kinase type 1D (Homo sapiens) (UniProt Q8IU85); conditions: at 1 µM
[20] = target: Calcium/calmodulin-dependent protein kinase type II subunit alpha (Homo sapiens) (UniProt Q9UQM7); conditions: at 0.1 µM;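 further: reported values are averages (mean inhibition of CAMK2A)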
Sequence of Calcium/calmodulin-dependent protein kinase type II subunit alpha (Homo sapiens) (Q9UQM7 whole entry): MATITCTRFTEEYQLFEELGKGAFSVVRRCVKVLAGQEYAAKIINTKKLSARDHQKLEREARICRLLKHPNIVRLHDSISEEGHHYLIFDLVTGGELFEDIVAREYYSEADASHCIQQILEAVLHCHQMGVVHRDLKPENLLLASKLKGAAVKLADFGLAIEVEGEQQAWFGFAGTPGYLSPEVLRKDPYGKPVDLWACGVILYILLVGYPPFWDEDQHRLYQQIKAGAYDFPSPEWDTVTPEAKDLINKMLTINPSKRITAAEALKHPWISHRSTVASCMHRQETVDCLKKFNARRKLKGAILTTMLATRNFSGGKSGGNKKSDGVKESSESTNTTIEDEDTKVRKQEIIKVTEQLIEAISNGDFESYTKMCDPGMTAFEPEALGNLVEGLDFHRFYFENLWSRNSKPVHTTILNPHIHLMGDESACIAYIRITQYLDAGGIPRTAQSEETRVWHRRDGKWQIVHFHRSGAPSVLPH

Sequence of Ribosomal protein S6 kinase alpha-6 (Homo sapiens) (Q9UK32 whole entry): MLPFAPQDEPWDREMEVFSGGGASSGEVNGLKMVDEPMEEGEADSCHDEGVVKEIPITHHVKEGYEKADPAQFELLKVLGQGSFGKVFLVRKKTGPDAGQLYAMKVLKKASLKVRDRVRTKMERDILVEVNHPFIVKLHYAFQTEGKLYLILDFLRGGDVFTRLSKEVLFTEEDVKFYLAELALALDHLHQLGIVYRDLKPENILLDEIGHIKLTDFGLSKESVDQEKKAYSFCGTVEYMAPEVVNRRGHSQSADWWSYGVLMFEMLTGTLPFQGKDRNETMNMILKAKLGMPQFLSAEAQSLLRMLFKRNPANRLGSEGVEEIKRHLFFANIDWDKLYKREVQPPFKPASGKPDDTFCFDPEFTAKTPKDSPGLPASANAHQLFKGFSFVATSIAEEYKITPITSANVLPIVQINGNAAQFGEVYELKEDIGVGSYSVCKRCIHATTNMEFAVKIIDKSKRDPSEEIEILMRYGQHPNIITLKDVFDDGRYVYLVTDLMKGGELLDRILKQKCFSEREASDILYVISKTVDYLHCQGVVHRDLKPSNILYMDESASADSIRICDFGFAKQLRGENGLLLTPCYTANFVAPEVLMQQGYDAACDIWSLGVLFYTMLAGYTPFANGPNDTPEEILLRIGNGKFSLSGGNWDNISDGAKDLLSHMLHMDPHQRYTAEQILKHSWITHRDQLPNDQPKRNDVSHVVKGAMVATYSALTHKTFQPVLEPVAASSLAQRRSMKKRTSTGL

Compound	inhibition [1] [%]	inhibition [2] [%]	inhibition [3] [%]	inhibition [4] [%]	inhibition [5] [%]	inhibition [6] [%]	inhibition [7] [%]	inhibition [8] [%]	inhibition [9] [%]	inhibition [10] [%]	inhibition [11] [%]	inhibition [12] [%]	inhibition [13] [%]	inhibition [14] [%]	inhibition [15] [%]	inhibition [16] [%]	inhibition [17] [%]	inhibition [18] [%]	inhibition [19] [%]	inhibition [20] [%]
CCc1ccc(Oc2nccc(-c3c(-c4ccc(F)cc4)ncn3C3CCNCC3)n2)cc1	3.1	-1.02	1.21	-0.69	1.93	-0.71	1.87	5.5	8.69	5.08	7.27	-0.89	3.95	1.81	-0.56	1.84	3.86	1.54	3.63	4.59
Cc1ccc(NC(=O)c2ccoc2)cc1-c1ccc(C(=O)NCC2CC2)cc1	-0.14	0.63	0.73	2.95	-0.89	7.71	3.98	0.17	1.06	-0.17	1.09	-0.47	-0.78	0	0.43	1.99	0.95	-0.63	-1.53	1.08
NC(=O)c1cc(-c2ccncc2)cc(-c2ccccc2)c1N	2.63	4.37	2.48	4.36	3.52	2.61	5.81	3.6	2.86	4.45	4.03	0.7	1.68	2.46	4.23	1.64	2.72	0.15	1.27	2.51
O=C1Nc2ccccc2/C1=C/Nc1ccc(-n2cncn2)cc1	11.4	5.81	29.2	3.56	10.9	4.57	8.06	5.93	19.3	3.9	15.5	8.76	38.7	2.17	17.2	4.08	26.3	0.18	0.98	3.66
NS(=O)(=O)c1ccc(N/N=C2\C(=O)Nc3ccc(C(=O)NCCCn4ccnc4)cc32)cc1	13	5.02	14.6	2.07	7.54	3.25	6.44	18	64.4	5.78	26.3	19.4	66.4	4.96	31.2	8.96	46	0.1	2.23	3.04
Fc1ccc(-c2ncn(C3CCNCC3)c2-c2ccnc(Oc3ccc(F)c(F)c3)n2)cc1	-0.02	1.79	3.94	3.89	3.96	2.65	2.26	4.6	5.31	3.75	4.77	2.44	6.58	1.29	3.93	3.75	5.29	-1.15	-1.08	2.48
